# Screens from PubChem BioAssay.
# KCNQ2 pot: enhances the rat KCNQ2 potassium channel. O88943. 310,000 tested, 0.54% active. CHO-K1 KCNQ2, FluxOR thallium flux fluorescence; active compounds read high. B-score at 10 µM;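 active means fluorescence ratio B-score at least 3 SD of library B-scores, with initial fluorescence B-score within 3 of them, cut at about 5.3 in these data; same plate scores as AID 2156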;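 further: B-score of peak minus minimum over baseline fluorescence ratio after K+ and Tl+ stimulus; positive B-score means potentiation of KCNQ2 with more thallium influx and brighter signal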
# Target sequence (O88943 whole entry, looked up): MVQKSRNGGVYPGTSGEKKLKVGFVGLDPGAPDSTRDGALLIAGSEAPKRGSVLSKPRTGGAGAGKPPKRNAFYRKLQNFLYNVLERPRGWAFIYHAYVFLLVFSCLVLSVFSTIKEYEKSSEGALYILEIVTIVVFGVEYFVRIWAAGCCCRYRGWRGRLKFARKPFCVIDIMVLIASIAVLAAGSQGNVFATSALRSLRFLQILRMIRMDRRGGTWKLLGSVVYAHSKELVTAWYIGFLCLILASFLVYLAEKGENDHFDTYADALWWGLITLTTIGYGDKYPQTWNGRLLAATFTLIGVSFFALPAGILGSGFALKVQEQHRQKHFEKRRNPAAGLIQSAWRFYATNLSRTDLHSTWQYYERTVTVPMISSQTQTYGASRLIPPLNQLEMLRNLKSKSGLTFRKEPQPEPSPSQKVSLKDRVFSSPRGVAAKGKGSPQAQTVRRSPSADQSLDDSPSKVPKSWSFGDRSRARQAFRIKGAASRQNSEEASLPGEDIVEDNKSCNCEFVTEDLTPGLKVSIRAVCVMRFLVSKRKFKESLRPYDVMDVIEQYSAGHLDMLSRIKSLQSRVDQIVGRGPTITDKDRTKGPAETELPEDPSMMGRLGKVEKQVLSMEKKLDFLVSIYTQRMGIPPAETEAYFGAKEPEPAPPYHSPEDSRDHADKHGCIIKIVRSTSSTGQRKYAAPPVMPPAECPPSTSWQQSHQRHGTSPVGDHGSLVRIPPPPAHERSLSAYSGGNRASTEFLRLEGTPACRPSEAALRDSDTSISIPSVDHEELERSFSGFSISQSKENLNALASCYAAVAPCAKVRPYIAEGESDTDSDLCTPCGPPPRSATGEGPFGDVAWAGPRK
# KCNQ2 block: inhibitors of rat KCNQ2 potassium channel; AID 2156; O88943; 310,000 tested, 1.1% active; B-score at 10 µM; CHO-K1 KCNQ2, FluxOR thallium flux, 20 min; active compounds read low;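 active means fluorescence ratio B-score at most minus 3 library SDs, with starting brightness B-score within 2 library SDs, cut at about -5.5 in these data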
# * hit, by the source's call; i = inactive; · = not tested or not shown. Compounds with a hit are over-represented: about 1.6% of the library has one in this group of screens.
SMILES,KCNQ2 pot,KCNQ2 block
CCCn1c(SCC#N)nc2c(c1=O)C1(CCCC1)Cc1ccccc1-2,-6.4,-6.4*
COCCn1c(-c2ccco2)csc1=Nc1cccnc1,·,i
COc1ccc(OC)c(-c2cc(C(=O)NC3CCCC3)c3ccccc3n2)c1,-6.1,-6.1*
O=C(CN(C(=O)c1csnn1)c1cccc(Cl)c1)NC1CCCCC1,0.2,i
O=C(NNC(=S)Nc1ccccc1C(F)(F)F)c1ccc(Br)o1,0.04,i
O=C(/C=C\c1ccc2c(c1)OCO2)Nc1c2c(nn1-c1ccc(Cl)cc1)CSC2,·,i
Cc1ccccc1C(=O)c1cccn1CC(=O)NCc1ccccc1,·,i
O=C1N=C(N2CCCCC2)SC1=C1CCCCC1,0.11,i
CCn1c(C)c(C)c2cc(C(=O)Nc3cccc(Cl)c3)ccc21,-6.6,-6.6*
COc1ccccc1OCCCCCc1c(C)n[nH]c1C,·,i
CC1CC(=O)N(CC(=O)Nc2ccccc2F)c2ccccc2S1(=O)=O (stereo not given),·,i
CCC(c1nnc(SCC(=O)NC2CCCCC2)n1Cc1ccccc1)N(C)C (stereo not given),·,i
CSCCC(NS(=O)(=O)c1cccs1)C(=O)NCc1ccc(C)cc1 (stereo not given),9.6*,i
CCc1nn(C(C)C(=O)N2CCN(Cc3ccccc3)CC2)c(=O)c2cc3occc3n12 (stereo not given),·,i
CCNC(=S)NNc1nc(N2CCCCC2)nc(N2CCOCC2)n1,·,i
COc1cc(OC)cc(C(=O)NCCCCNC(=O)c2cc(OC)cc(OC)c2)c1,0.22,i
C=CCc1cccc(/C=N/NC(=O)CNc2ccccc2OC)c1O,6.2*,i
Cc1nnnn1/C(=C\c1ccccc1)C(=O)OCC(=O)NC1CCCCC1,-6,-6*
O=C(Nc1ccc2c(c1)OCO2)c1c[nH]c(=O)n(-c2ccc(F)cc2)c1=O,·,i
COc1ccc(Cc2c(C)nc(N)nc2Cl)cc1,1.2,i
COc1ccccc1N(C(=O)c1ccco1)C(C(=O)NC1CCCC1)c1ccc(N2CCOCC2)cc1 (stereo not given),·,i
O=C(OC1CCN(c2ncc(C(F)(F)F)cc2Cl)CC1)c1ccccc1,·,i
Cc1ccc(C(=O)N/N=c2\sc3ccccc3n2C)cc1,12*,i
O=C(Nc1cccc(Cl)c1N1CCCC1)c1cc2ccccc2o1,-6.2,-6.2*
COc1ccc(C(CC(=O)c2ccccc2)C2CCCCC2=O)cc1 (stereo not given),-5.8,-5.8*
SMILES,KCNQ2 pot,KCNQ2 block
O=C(CCNC(=O)C1CCN(S(=O)(=O)c2ccc(F)cc2)CC1)NCc1ccncc1,·,i
CCc1cccc(C)c1NC(=O)c1cccc(N(C)C)c1,-6.9,-6.9*
COc1ccccc1C(CCNCc1ccc(N(C)C)cc1)c1ccc(OC(C)C)cc1 (stereo not given),·,i
CCn1cc(C(=O)NCCCOC(C)C)c(=O)c2cc(S(=O)(=O)N3CCOCC3)ccc21,1,i
CCOC(=O)c1nnn(CC(=O)N2N=C(c3cc(C)ccc3C)CC2c2ccc(OC)cc2)c1C(=O)OCC (stereo not given),-5.8,-5.8*
O=C1OC(COc2ccc(Br)cc2)CN1c1ccccc1 (stereo not given),·,i
O=C(N/N=C/C(Br)=C\c1ccccc1)c1cccs1,·,i
COc1ccc(S(=O)(=O)N2CCCC(C(=O)N3CCN(C)CC3)C2)cc1Cl (stereo not given),·,i
CCOC(=O)c1ccccc1NC(=O)C1CCN(c2ncnc3sc(C)c(C)c23)CC1,-6,-6*
COCCNc1cnn(-c2ccccc2)c(=O)c1Cl,·,i
COc1cc(OC)cc(C(=O)NCCOC23CC4CC(CC(C4)C2)C3)c1,·,i
Cc1ccc(NC(=O)NC2=N/C(=C(/C#N)C(=O)N3CCCC3)c3ccccc32)cc1,-7,-7*
CCCn1c(N)c(Sc2ccccc2[N+](=O)[O-])c(=O)n(CCC)c1=O,0.5,i
CCCc1nc2ccccc2c(C(=O)OCC(=O)NCc2ccc3c(c2)OCO3)c1CC,·,i
O=C(NN=C1c2ccccc2-c2ccccc21)c1cccc(Br)c1,17*,i
O=C(c1cnc(N2CCN(c3ccccn3)CC2)c2ccccc12)N1CCN(c2cccc(Cl)c2)CC1,-7.9,-7.9*
Cc1cc(C)cc(NC(=S)/C(=C(\[O-])c2ccc(Cl)s2)[n+]2cccc(C)c2)c1,-6,-6*
O=C(CCNS(=O)(=O)c1cccc2nonc12)NC1CCCCC1,0.78,i
CCOC(=O)c1ccc(N2CCCCC2)c(NS(=O)(=O)c2ccc(C)cc2)c1,-7.3,-7.3*
O=C(NC(=S)NNC(=O)c1cccs1)c1ccccc1,·,i
Cc1cccc(-c2cc(C(=O)Nc3ccc4c(c3)OCCO4)c3ccccc3n2)c1,·,i
O=C(Nc1ccc2c(c1)OCO2)C1CC(=O)N(c2ccc(F)cc2)C1 (stereo not given),0.44,i
COC(=O)c1ccc2c(=O)n(CCN3CCOCC3)c(SCC(=O)Nc3ccccc3Cl)nc2c1,-6.2,-6.2*
CN1CCN(C2=Cc3ccc(Cl)cc3Sc3ccc(F)cc32)CC1,·,i
CSc1ccc(/C=C2\CCn3c2nc2cc(C(=O)O)ccc2c3=O)cc1,·,i
SMILES,KCNQ2 pot,KCNQ2 block
CC(C)Cc1ccc(/C=C/C(=O)NC2CC2)cc1,0.65,i
CC1C(=O)C(C)C(c2cc(Cl)ccc2O)NC1c1cc(Cl)ccc1O (stereo not given),1.8,i
Cc1cc(S(=O)(=O)N2CCCOC2CNC(=O)C(=O)NCCCN2CCOCC2)ccc1F (stereo not given),·,i
CC(=O)N(c1nnc(-c2cccc(C)c2)s1)C1CCCC1,·,i
ClC(Cl)c1nnc(-c2ccccc2)c(-c2c[nH]c3ccccc23)n1,·,i
O=C(NCc1ccco1)c1nn2c(C(F)(F)F)cc(-c3cccs3)nc2c1Br,-6.8,-6.8*
O=C(COc1ccc(Cl)cc1)NCCSCc1cccc(Cl)c1,-7.5,-7.5*
CC(O)CNCCCOc1cccc(C(F)(F)F)c1 (stereo not given),2.2,i
Cc1c(Cl)cccc1NC(=O)CSC(N)=O,4.6,i
O=C1CSC(c2cccc([N+](=O)[O-])c2)N1Cc1ccccc1 (stereo not given),0.81,i
CC1CCCN(C(C(=O)Nc2ccc3c(c2)OCO3)c2ccccc2)C1 (stereo not given),-5.7,-5.7*
O=C(CN1C(=O)C2C3C=CC(C3)C2C1=O)Nc1ccc(S(=O)(=O)N2CCCCC2)cc1 (stereo not given),2,i
COc1ccccc1/C=N/NC(=O)c1cc2c(ccc3ccccc32)o1,-6.4,-6.4*
Cn1ccnc1COc1ccc(C=O)cc1,1.1,i
Cc1cc(=O)cc(C)n1-c1ccccc1Br,2,i
